This is an account of results in PubChem BioAssay (NCI).

Molecules are shown by their SMILES. Compounds without any hit were thinned out: in the full panel of roughly 79,000, 15% have a hit. Unmarked numbers belong to inactive results. Active and inactive are the calls of the source. Cut-off read from the data, not from the text of the source: active = growth inhibition above about 70%; inactive = the rest.

The nature of assay [1]: NCI Yeast Anticancer Drug Screen. Data for the rad50 strain (AID 155).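 Note: 0% = growth of vehicle-only cultures of the same strain.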 The settings on record: S. cerevisiae rad50 strain growth inhibition, stronger effect = higher value. In short, it runs like this: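 Cells are treated with compound, grown, and their growth is then scored against vehicle-only cultures of the same repair-deficient yeast strain.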
Assay [2] can be described thus: NCI Yeast Anticancer Drug Screen. Data for the mec2-1 strain (AID 157). The settings on record: S. cerevisiae mec2-1 strain, stronger effect = higher value. In outline: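 Each compound was tested on mec2-1 yeast, a strain altered in DNA damage repair or cell cycle control. Growth inhibition is reported relative to vehicle.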
Assay [3] is described as follows: NCI Yeast Anticancer Drug Screen. Data for the sgs1 mgt1 strain (AID 161).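 Note: 0% = growth of cultures given vehicle only.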 To be noted: S. cerevisiae sgs1 mgt1 strain, stronger effect = higher value. In outline:
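Mutant yeast exposed to compound; growth scored against vehicle-only wells.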

A short description of assay [4]: NCI Yeast Anticancer Drug Screen. Data for the cln2 rad14 strain (AID 165).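 Note: 0% = growth equal to vehicle treated cultures.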 The settings on record: S. cerevisiae cln2 rad14 strain, stronger effect = higher value. In outline:
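Test compounds were added to cln2 rad14 yeast cultures; inhibition of growth was then determined by comparison with vehicle treatment.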

Assay [5] can be described thus: NCI Yeast Anticancer Drug Screen. Data for the bub3 strain (AID 167). The settings on record: S. cerevisiae bub3 mutant strain, stronger effect = higher value. In short, it runs like this:
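Part of a panel of yeast mutants defective in DNA damage repair or cell cycle regulation. Each strain is grown with compound, and inhibition is calculated relative to solvent-treated cultures.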

Assay [6] is described as follows: NCI Yeast Anticancer Drug Screen. Data for the mlh1 rad18 strain (AID 175). The settings on record: S. cerevisiae mlh1 rad18 strain growth inhibition, stronger effect = higher value. In short, it runs like this: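 Inhibition values reflect reduced growth of mutant yeast versus vehicle-treated controls following compound exposure; the mutations affect DNA damage repair.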

Setting [7] is: at 5.0 µM (retest, dose inferred, filed as 0.5).
Setting [8] is: at 50.0 µM (retest, dose inferred, filed as 5.0).

Take `CC1=C2C(=CC(C)(C)[C@@H]2O)C(=O)[C@](C)(O)C12CC2`: the growth inhibition in assay [1] (setting [7]) was 44%; in assay [1] (setting [8]), 92% (active); in assay [1] (at 50.0 µM), 80.6% (active); in assay [2] (setting [7]) it was 12%; in assay [2] (setting [8]), 96% (active); in assay [2] (at 50.0 µM), 89.8% (active). For the same compound, the growth inhibition in assay [3] (setting [7]) was 53%; in assay [3] (setting [8]) it was 91% (active); in assay [3] (at 50.0 µM) it was 80.8% (active); in assay [4] (setting [7]), 23%; in assay [4] (setting [8]) it was 90% (active); in assay [4] (at 50.0 µM), 84.8% (active). Further, the growth inhibition is 12% in assay [5] (setting [7]); 39% in assay [5] (setting [8]); 7.1% in assay [5] (at 50.0 µM); 35% in assay [6] (setting [7]); 91% (active) in assay [6] (setting [8]); 78.3% (active) in assay [6] (at 50.0 µM).

For `CC(=O)[O][Hg][c]1ccc(N)[c]([Hg][O]C(C)=O)c1`, the growth inhibition was 99% (active) in assay [1] (setting [7]); 98% (active) in assay [1] (setting [8]); 99.5% (active) in assay [1] (at 50.0 µM); 99% (active) in assay [2] (setting [7]); 99% (active) in assay [2] (setting [8]); 99.5% (active) in assay [2] (at 50.0 µM). For the same compound, the growth inhibition was 99% (active) in assay [3] (setting [7]); 99% (active) in assay [3] (setting [8]); 99.5% (active) in assay [3] (at 50.0 µM); 99% (active) in assay [4] (setting [7]); 98% (active) in assay [4] (setting [8]); 98.7% (active) in assay [4] (at 50.0 µM). Further, the growth inhibition in assay [5] (setting [7]) is 99% (active); in assay [5] (setting [8]) it was 99% (active); in assay [5] (at 50.0 µM), 99.2% (active); in assay [6] (setting [7]), 99% (active); in assay [6] (setting [8]) it was 99% (active); in assay [6] (at 50.0 µM), 99.1% (active).

On to `C[AsH](C)CC[AsH](C)C.C[AsH](C)CC[AsH](C)C.C[AsH](C)CC[AsH](C)C.[Ni]`, for which the growth inhibition in assay [1] (setting [7]) is 79% (active); in assay [1] (setting [8]), 98% (active); in assay [1] (at 50.0 µM), 96.9% (active); in assay [2] (setting [7]) it was 51%; in assay [2] (setting [8]), 99% (active); in assay [2] (at 50.0 µM), 95% (active). The growth inhibition in assay [3] (setting [7]) was 93% (active); in assay [3] (setting [8]), 99% (active); in assay [3] (at 50.0 µM), 96.7% (active); in assay [4] (setting [7]) it was 74% (active); in assay [4] (setting [8]), 97% (active); in assay [4] (at 50.0 µM), 93.5% (active). Moreover, the growth inhibition is 68% in assay [5] (setting [7]); 99% (active) in assay [5] (setting [8]); 96.5% (active) in assay [5] (at 50.0 µM); 56% in assay [6] (setting [7]); 99% (active) in assay [6] (setting [8]); 96.5% (active) in assay [6] (at 50.0 µM).

Take `Cc1cc[n+](C2C(=O)c3ccccc3C(=O)C2Nc2cc(Cl)ccc2Cl)cc1` (stereo not given): the growth inhibition in assay [1] (setting [7]) is 19%; in assay [1] (setting [8]), 96% (active); in assay [1] (at 50.0 µM), 96.8% (active); in assay [2] (setting [7]), 11%; in assay [2] (setting [8]), 98% (active); in assay [2] (at 50.0 µM) it was 98.8% (active). For the same compound, the growth inhibition in assay [3] (setting [7]) was 11%; in assay [3] (setting [8]), 99% (active); in assay [3] (at 50.0 µM), 78.9% (active); in assay [4] (setting [7]) it was 5%; in assay [4] (setting [8]), 95% (active); in assay [4] (at 50.0 µM), 66.2%. In addition, the growth inhibition in assay [5] (setting [7]) was 15%; in assay [5] (setting [8]), 98% (active); in assay [5] (at 50.0 µM), 98.5% (active); in assay [6] (setting [7]) it was 12%; in assay [6] (setting [8]), 98% (active); in assay [6] (at 50.0 µM), 94.5% (active).

`CN(C)C(=S)Nc1nnc(NC23CC4CC(CC(C4)C2)C3)s1`: the growth inhibition is -1% in assay [1] (setting [7]); 61% in assay [1] (setting [8]); 96.7% (active) in assay [1] (at 50.0 µM); -29% in assay [2] (setting [7]); 89% (active) in assay [2] (setting [8]); 96.2% (active) in assay [2] (at 50.0 µM). Besides, the growth inhibition is 15% in assay [3] (setting [7]); 60% in assay [3] (setting [8]); 97.8% (active) in assay [3] (at 50.0 µM); -22% in assay [4] (setting [7]); 94% (active) in assay [4] (setting [8]); 95.6% (active) in assay [4] (at 50.0 µM). Moreover, the growth inhibition was 3% in assay [5] (setting [7]); 96% (active) in assay [5] (setting [8]); 93% (active) in assay [5] (at 50.0 µM); -2% in assay [6] (setting [7]); 48% in assay [6] (setting [8]); 97% (active) in assay [6] (at 50.0 µM).

On to `CCCCCCCCN1CCN(CCCCCCCC)C2CCCCC21` (stereo not given) (tested in a mixture with another compound), for which the growth inhibition is 12% in assay [1] (setting [7]); 95% (active) in assay [1] (setting [8]); 67.2% in assay [1] (at 50.0 µM); 4% in assay [2] (setting [7]); 96% (active) in assay [2] (setting [8]); 44.1% in assay [2] (at 50.0 µM). The growth inhibition in assay [3] (setting [7]) was 25%; in assay [3] (setting [8]) it was 94% (active); in assay [3] (at 50.0 µM) it was 70.2% (active); in assay [4] (setting [7]), 8%; in assay [4] (setting [8]), 71% (active); in assay [4] (at 50.0 µM) it was 56%. Besides, the growth inhibition in assay [5] (setting [7]) was 20%; in assay [5] (setting [8]) it was 99% (active); in assay [5] (at 50.0 µM), 71.5% (active); in assay [6] (setting [7]), 18%; in assay [6] (setting [8]), 96% (active); in assay [6] (at 50.0 µM), 77% (active).

In the case of `C[CH2][Sn]1([CH2]C)[O]S(=O)(=O)[O]1`, the growth inhibition in assay [1] (setting [7]) is 15%; in assay [1] (setting [8]) it was 77% (active); in assay [1] (at 50.0 µM), 70.2% (active); in assay [2] (setting [7]), 12%; in assay [2] (setting [8]) it was 95% (active); in assay [2] (at 50.0 µM), 76.5% (active). The growth inhibition is 12% in assay [3] (setting [7]); 93% (active) in assay [3] (setting [8]); 25.4% in assay [3] (at 50.0 µM); 22% in assay [4] (setting [7]); 56% in assay [4] (setting [8]); 60.2% in assay [4] (at 50.0 µM). For the same compound, the growth inhibition in assay [5] (setting [7]) was 13%; in assay [5] (setting [8]) it was 92% (active); in assay [5] (at 50.0 µM) it was 45.1%; in assay [6] (setting [7]), 12%; in assay [6] (setting [8]), 88% (active); in assay [6] (at 50.0 µM), 53.9%.

With `COC1CCCC2OC3(OC)C(OC)CCCC3OC12OC` (stereo not given), the growth inhibition was 3% in assay [1] (setting [7]); -4% in assay [1] (setting [8]); 12.2% in assay [1] (at 50.0 µM); -1% in assay [2] (setting [7]); -3% in assay [2] (setting [8]); 14.7% in assay [2] (at 50.0 µM). The growth inhibition in assay [3] (setting [7]) is 2%; in assay [3] (setting [8]), -2%; in assay [3] (at 50.0 µM), 10.2%; in assay [4] (setting [7]), 5%; in assay [4] (setting [8]) it was -39%; in assay [4] (at 50.0 µM), 40.9%. For the same compound, the growth inhibition in assay [5] (setting [7]) was 3%; in assay [5] (setting [8]) it was 9%; in assay [5] (at 50.0 µM), 27.2%; in assay [6] (setting [7]) it was -1%; in assay [6] (setting [8]), -11%; in assay [6] (at 50.0 µM), 7.85%.

For the compound `Nc1cc2[nH]cnc2c([Se])n1`, the growth inhibition in assay [1] (setting [7]) is -155%; in assay [1] (setting [8]), -6%; in assay [1] (at 50.0 µM), 56%; in assay [2] (setting [7]) it was -39%; in assay [2] (setting [8]), -11%; in assay [2] (at 50.0 µM), 62.9%. The growth inhibition in assay [3] (setting [7]) was -54%; in assay [3] (setting [8]), 19%; in assay [3] (at 50.0 µM), 48%; in assay [4] (setting [7]) it was -60%; in assay [4] (setting [8]) it was -33%; in assay [4] (at 50.0 µM), 7.45%. Besides, the growth inhibition in assay [5] (setting [7]) was -75%; in assay [5] (setting [8]) it was 21%; in assay [5] (at 50.0 µM), 57.5%; in assay [6] (setting [7]) it was -141%; in assay [6] (setting [8]) it was -29%; in assay [6] (at 50.0 µM) it was 83.8% (active).

As to `CC(C)(C)OOC(=O)/C=C\C(=O)OOC(C)(C)C`, the growth inhibition in assay [1] (setting [7]) is 1%; in assay [1] (setting [8]) it was -1%; in assay [1] (at 50.0 µM), 5.05%; in assay [2] (setting [7]) it was -2%; in assay [2] (setting [8]), -1%; in assay [2] (at 50.0 µM), -15.1%. In addition, the growth inhibition in assay [3] (setting [7]) is 0%; in assay [3] (setting [8]) it was 0%; in assay [3] (at 50.0 µM), 8.55%; in assay [4] (setting [7]) it was 1%; in assay [4] (setting [8]), -8%; in assay [4] (at 50.0 µM), 75.3% (active). The growth inhibition in assay [5] (setting [7]) is 2%; in assay [5] (setting [8]), 0%; in assay [5] (at 50.0 µM), 9.7%; in assay [6] (setting [7]), 1%; in assay [6] (setting [8]), 0%; in assay [6] (at 50.0 µM), -12.7%.
